Sampled rows, rich in hits. Any-hit rate of the full collection: about 3%.
TRb SRC2 PPI – TRbeta-SRC2 interaction inhibition | TRbeta-SRC2 peptide binding, fluorescence polarization; receptor liganded with 1 µM T3 | Potency, µM (series often up to 106 µM), inactives show at the top dose activity change, negative = inhibition, actives largely listed as inhibitors | actives 0.065% (n = 280,000) | AID 1469;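 note: plate controls were bound peptide for no effect and peptide without receptor for full effect; nearly all actives have a fitted effect of over 50% in size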
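Fluorescence polarization of 20 nM Texas Red SRC2 peptide with 0.6 uM human TRb ligand-binding domain, in Tris buffer with 1uM T3 and 5% DMSO. Incubated 5 hr ambient; normalized to unbound and bound controls.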
TR SRC2 fluor cs – Texas Red fluorescence interference in TRb-SRC2 counter-screen; TRb/SRC2 Texas Red total fluorescence interference; Potency, µM (top dose mostly 106 µM), for the others: at the top dose fluorescence change, negative = quenching; actives 0.29% (n = 280,000); AID 1479; active = well fitted curve in either direction with a large enough effect; inconclusive = small, poorly fitted or top-dose-only effect
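Flags fluorescent or light-absorbing compounds by total fluorescence, S + 2P, at 555 nm excitation and 632 nm emission. Mixture: 20 nM Texas Red SRC2 peptide, 0.6 uM human TRb LBD, 1 uM T3, 5% DMSO; compound exposure 5 h at ambient temperature.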
Tau fibril FP – tau fibrillization inhibition (FP). P10636. K18 P301L tau heparin fibrillization, Alexa594 FP, 6 h. Potency, µM (series often up to 57.7 µM), without a hit: at the top dose activity, negative = inhibition, usual class: inhibitors. actives 0.39% (n = 280,000). AID 1468; note: nearly all actives have a fitted effect of over 55% in size
Target sequence (P10636 561-689 P618L limits assumed): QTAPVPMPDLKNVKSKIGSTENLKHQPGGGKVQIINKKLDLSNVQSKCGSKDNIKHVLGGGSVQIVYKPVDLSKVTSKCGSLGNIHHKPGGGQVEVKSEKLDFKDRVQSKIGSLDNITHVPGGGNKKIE
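Human tau K18 […] P301L fragment, 15 uM unlabeled plus 0.24 uM Alexa 594-labeled tau (final), with compound and 20 uM heparin in 100 mM sodium acetate pH 7; 6 hr at 37 C, then Alexa 594 FP read.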
Tau fibril ThT – inhibitors of human tau fibril formation, thioflavin T binding. Potency, µM (doses to about 57.4 µM), inactives show at the highest dose activity, negative = inhibition, most hits filed as inhibitors. AID 1460. actives 2.1% (n = 270,000). recombinant tau K18 P301L, heparin-induced fibrillization, ThT fluorescence; note: nearly all actives have a fitted effect of over 55% in size
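K18 P301L tau (15 uM + 0.24 uM Alexa 594-tagged), heparin 20 uM, NaOAc pH 7, 6 h 37 C; ThT 30 uM, 1 h RT, ex 450/em 510 nm.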
Tau fluor cs – counter-screen for tau fibril formation inhibitors; tau K18 P301L Alexa594 fluorescence, heparin fibrillization; AID 1463; actives 0.93% (n = 280,000); Potency, µM (titrated, usually from 57.7 µM), for the others: at the highest dose activity change, negative = decrease; note: nearly all actives have a fitted effect of over 55% in size
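Human tau K18 P301L (15 uM unlabeled, 0.24 uM Alexa 594-labeled) in 100 mM sodium acetate pH 7 with 20 uM heparin, 6 hr at 37 C. ThT 30 uM added, 1 hr ambient; Alexa 594 FP and total fluorescence read at 555/632 nm.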
The depositor's hits bear a star; ? = inconclusive; · = no result shown; [ ] = dose if it differs, or a comment. Unless noted, calls come from the whole dose curve; as a rule, active = well fitted curve in the direction sought with a large enough effect; inconclusive = small, poorly fitted or top-dose-only effect, or another doubt; inactive = no such curve, though single readings can be large; an effect the other way counts as inactive or inconclusive. Unless noted, % is set by controls: 0 for no effect and ±100 for the full control effect; potency is the fitted concentration of half-maximal effect.

SMILES	TRb SRC2 PPI	TR SRC2 fluor cs	Tau fibril FP	Tau fibril ThT	Tau fluor cs
CCc1cc(C)cc(CC)c1-c1c(OC(=O)C(C)(C)C)n2n(c1=O)CCOCC2	-1.4%[201 µM]	0.7%[201 µM]	·	·	·
COc1cc2c(cc1OC)-c1c(OC)c(OC)cc3c1C(C2)N(C)CC3 (configuration not stated)	-19.0%	1.3%	4.2%	?	-19.3%
COC(=O)NS(=O)(=O)c1ccc(N)cc1	0.6%[201 µM]	0.0%[201 µM]	·	·	·
COc1ccc(N2C(=O)/C(=C/C=C/c3ccccc3[N+](=O)[O-])C(=O)NC2=S)cc1	5.4%	-6.9%	?	28.2µM*	?
CC(C)[C@H](C(=O)O[C@H](C#N)c1cccc(Oc2ccccc2)c1)c1ccc(Cl)cc1	0.9%[201 µM]	1.1%[201 µM]	·	·	·
O=c1[nH]c(=S)n(-c2ccc(Cl)cc2)c(O)c1C=Nc1ccc(N2CCOCC2)cc1	-1.2%	1.7%	-7.2%	25.1µM*	?
CCOc1cccc(OCC)c2c(C)[n+](CC3CCCO3)c(C)c1-2 (configuration not stated)	-21.4%	-9.8%	?	20µM*	?
